Laboratory results reported in PubChem BioAssay (NCI).
About 79,000 compounds went through this panel and 15% of them were active in at least one assay; those are over-represented in the sample as a whole. Calls of active or inactive are those of the source. Rule as the data show it: active = growth inhibition above about 70%; inactive = the rest.

Columns and labels:
[1] = NCI Yeast Anticancer Drug Screen. Data for the rad52 strain (AID 147);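 also: 0% = growth of vehicle-treated control cultures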; details: S. cerevisiae rad52 mutant growth inhibition, stronger effect = higher value
Method in brief: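 Measured: yeast growth inhibition. System: strain with a defined DNA damage repair alteration. Reference: vehicle-treated control cultures.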

[2] = NCI Yeast Anticancer Drug Screen. Data for the wt1 strain (AID 149);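 also: 0% = growth of vehicle-treated wt1 cultures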; details: S. cerevisiae wt1 strain (SPY 50644) growth inhibition, stronger effect = higher value
Method in brief: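 Vehicle-normalised growth inhibition; strain wt1; compound exposure.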

[3] = NCI Yeast Anticancer Drug Screen. Data for the rad50EPP+ strain (AID 151);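 also: 0% = growth of vehicle-treated control cultures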; details: S. cerevisiae rad50 mutant strain, stronger effect = higher value
Method in brief: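 One strain with a rad50 alteration (rad50EPP+) was compound-treated, its growth then compared to that of vehicle controls.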

[4] = NCI Yeast Anticancer Drug Screen. Data for the mgt1 strain (AID 153); details: S. cerevisiae mgt1 mutant growth inhibition, stronger effect = higher value
Method in brief: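 After exposure of the mgt1 yeast mutant to compound, growth was measured and reported as inhibition compared with vehicle controls.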

[5] = NCI Yeast Anticancer Drug Screen. Data for the rad50 strain (AID 155);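 also: 0% = growth of vehicle-only cultures of the same strain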; details: S. cerevisiae rad50 strain growth inhibition, stronger effect = higher value
Method in brief: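 A DNA repair-deficient yeast mutant serves as the test organism; compound-induced growth inhibition is calculated against vehicle-treated cells.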

[6] = NCI Yeast Anticancer Drug Screen. Data for the mec2-1 strain (AID 157); details: S. cerevisiae mec2-1 strain, stronger effect = higher value
Method in brief: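 Test agents were screened against the mec2-1 yeast strain, with defined DNA repair or cell cycle alteration. Growth was scored as inhibition against vehicle-only controls.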

[7] = NCI Yeast Anticancer Drug Screen. Data for the rad14 strain (AID 159);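 also: 0% = growth of vehicle-treated control cultures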; details: S. cerevisiae rad14 strain growth inhibition, stronger effect = higher value
Method in brief: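 Vehicle-treated cultures served as the baseline for growth inhibition of a DNA repair-mutant yeast strain exposed to each compound.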

[8] = NCI Yeast Anticancer Drug Screen. Data for the sgs1 mgt1 strain (AID 161);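 also: 0% = growth of cultures given vehicle only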; details: S. cerevisiae sgs1 mgt1 strain, stronger effect = higher value
Method in brief: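 Genetically altered yeast, compound exposure, growth inhibition relative to vehicle.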

[9] = NCI Yeast Anticancer Drug Screen. Data for the CLN2oe strain (AID 163);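 also: 0% = growth of vehicle-only control cultures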; details: S. cerevisiae CLN2oe strain, stronger effect = higher value
Method in brief: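 Here, growth inhibition in a cell-cycle-altered yeast strain after compound exposure was quantified against vehicle control growth.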

[10] = NCI Yeast Anticancer Drug Screen. Data for the cln2 rad14 strain (AID 165);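 also: 0% = growth equal to vehicle treated cultures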; details: S. cerevisiae cln2 rad14 strain, stronger effect = higher value
Method in brief: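 Growth of compound-exposed yeast (cln2 rad14 genotype) measured and expressed as inhibition relative to vehicle.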

[11] = NCI Yeast Anticancer Drug Screen. Data for the bub3 strain (AID 167); details: S. cerevisiae bub3 mutant strain, stronger effect = higher value
Method in brief: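 Inhibition values come from growth of compound-treated mutant yeast normalised to vehicle-treated controls.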

[12] = NCI Yeast Anticancer Drug Screen. Data for the wt2 strain (AID 169);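 also: 0% = growth of vehicle-treated yeast cultures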; details: S. cerevisiae wt2 strain growth inhibition, stronger effect = higher value
Method in brief: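 Genetically defined yeast strains from a DNA-repair/cell-cycle panel were used. Compound-exposed yeast growth was measured, and the inhibition was calculated relative to vehicle treatment.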

[13] = NCI Yeast Anticancer Drug Screen. Data for the mlh1 strain (AID 171);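 also: 0% = growth of vehicle-treated control cultures of the same strain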; details: S. cerevisiae mlh1 strain growth inhibition, stronger effect = higher value
Method in brief: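 Here the genetically defined yeast mutant is grown with each compound, and the extent to which its growth falls below that of vehicle-exposed cells is reported.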

[14] = NCI Yeast Anticancer Drug Screen. Data for the sgs1 strain (AID 173);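 also: 0% = growth of vehicle-only control cultures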; details: S. cerevisiae sgs1 mutant, stronger effect = higher value
Method in brief: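 Relative growth inhibition, referenced to vehicle, was determined in a yeast strain with a defined alteration affecting DNA damage repair or cell cycle control after compound exposure.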

[15] = NCI Yeast Anticancer Drug Screen. Data for the mlh1 rad18 strain (AID 175); details: S. cerevisiae mlh1 rad18 strain growth inhibition, stronger effect = higher value
Method in brief: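 In this whole-cell yeast screen, a strain with altered DNA damage repair is challenged with compound, and its growth is measured against matched vehicle-treated controls.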

[16] = at 5.0 µM (retest, dose inferred, filed as 0.5)
[17] = at 50.0 µM (retest, dose inferred, filed as 5.0)

Measured: growth inhibition

CN(C)CCNCCCNc1c2ccccc2nc2cccc([N+](=O)[O-])c12
inactive: [1]; at 1.2 µM 23% | [1]; at 3.7 µM 46% | [2]; at 1.2 µM -14% | [2]; at 3.7 µM 9% | [2]; at 11.0 µM 11% | [2]; at 33.0 µM 20% | [2]; at 100.0 µM 50% | [3]; at 1.2 µM 9% | [3]; at 3.7 µM 26% | [3]; at 11.0 µM 69% | [4]; at 1.2 µM 4% | [4]; at 3.7 µM 18% | [4]; at 11.0 µM 20% | [4]; at 33.0 µM 26% | [4]; at 100.0 µM 58% | [5]; at 1.2 µM 9% | [5]; at 3.7 µM 39% | [5]; [16] 17% | [5]; at 11.0 µM 61% | [6]; at 1.2 µM 22% | [6]; at 3.7 µM 18% | [6]; [16] 17% | [6]; at 11.0 µM 50% | [7]; at 1.2 µM -2% | [7]; at 3.7 µM 46% | [9]; at 1.2 µM -2% | [9]; at 3.7 µM -4% | [9]; at 11.0 µM 2% | [9]; at 33.0 µM 22% | [11]; at 1.2 µM -5% | [11]; at 3.7 µM -11% | [11]; [16] -12% | [11]; at 11.0 µM -11% | [11]; at 33.0 µM 6% | [11]; at 50.0 µM -3.8% | [12]; at 1.2 µM 0% | [12]; at 3.7 µM 1% | [12]; at 11.0 µM 11% | [12]; at 33.0 µM 33% | [13]; at 1.2 µM 5% | [13]; at 3.7 µM 18% | [13]; at 11.0 µM 25% | [13]; at 33.0 µM 46% | [14]; at 1.2 µM 31% | [14]; at 3.7 µM 58%
active: [1]; at 11.0 µM 80% | [1]; at 33.0 µM 89% | [1]; at 100.0 µM 94% | [3]; at 33.0 µM 90% | [3]; at 100.0 µM 95% | [5]; at 33.0 µM 88% | [5]; [17] 93% | [5]; at 50.0 µM 80.8% | [5]; at 100.0 µM 94% | [6]; at 33.0 µM 91% | [6]; [17] 98% | [6]; at 50.0 µM 78.7% | [6]; at 100.0 µM 95% | [7]; at 11.0 µM 92% | [7]; at 33.0 µM 97% | [7]; at 100.0 µM 97% | [8]; [16] 73% | [8]; [17] 95% | [8]; at 50.0 µM 79.7% | [9]; at 100.0 µM 81% | [10]; [16] 80% | [10]; [17] 97% | [10]; at 50.0 µM 97.5% | [11]; [17] 72% | [11]; at 100.0 µM 80% | [12]; at 100.0 µM 91% | [13]; at 100.0 µM 74% | [14]; at 11.0 µM 76% | [14]; at 33.0 µM 84% | [14]; at 100.0 µM 89% | [15]; [16] 73% | [15]; [17] 97% | [15]; at 50.0 µM 88.7%
